Measurements: PubChem BioAssay (NCI)
This is part of a sample that, as a whole, favours compounds with a hit. Of some 83,000 tested, about 20% had one in any assay.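 Cell lines were cultured in 96-well plates, exposed to a single compound concentration, and assessed for percent growth 48 hours later.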 A number with no mark means an inactive call. Active and inactive are the calls of the source. The calls were made as follows: active = growth percent below 10; inactive = the rest.

What was measured:
Experiment in all cases: NCI-60 one-dose screen, 48 h (100 = growth as untreated, 0 = no growth, -100 = all killed)
Conditions in all cases: 10 µM unless noted
[1] = system: DU-145 prostate
[2] = system: K-562 leukemia
[3] = system: MALME-3M melanoma
[4] = system: MDA-MB-231 breast
[5] = system: RXF 393 renal
[6] = system: SF-268 CNS
[7] = system: SF-295 CNS
[8] = system: SF-539 CNS
[9] = system: UACC-257 melanoma
[10] = system: M14 melanoma
[11] = system: HCT-15 colon
[12] = system: HT29 colon
[13] = system: SNB-75 CNS
[14] = system: SNB-19 CNS
[15] = system: U251 CNS
[16] = system: PC-3 prostate
[17] = system: SK-MEL-5 melanoma
[18] = system: UACC-62 melanoma
[19] = system: LOX IMVI melanoma
[20] = system: SK-MEL-28 melanoma

| SMILES | growth [1] | growth [2] | growth [3] | growth [4] | growth [5] | growth [6] | growth [7] | growth [8] | growth [9] | growth [10] | growth [11] | growth [12] | growth [13] | growth [14] | growth [15] | growth [16] | growth [17] | growth [18] | growth [19] | growth [20] |
| --- | --- | --- | --- | --- | --- | --- | --- | --- | --- | --- | --- | --- | --- | --- | --- | --- | --- | --- | --- | --- |
| NS(=O)(=O)c1cnccc1Oc1cccc2cccnc12 | 108% | 82.4% | 96% | 102% | 104% | 101% | 120% | 88.3% | 114% | 98.8% | 90.5% | 107% | 89.6% | 99.6% | 102% | 95.9% | 106% | 104% | 96% | 109% |
| N=C1CCC(=N)c2c1c(O)c1ccccc1c2O | 106% | 65.1% | 135% | 89.6% | 79.6% | 85.4% | 102% | 171% | 101% | 118% | 108% | 101% | 87.2% | 103% | 100% | 80.3% | 126% | 102% | 81.9% | 106% |
| CC/C=C\CCC/C=C1/C(=O)C=C[C@@H]1C/C=C\CCCC(=O)O | 83.9% | 7.87% (active) | 92% | 44.1% | 108% | 89% | 82.9% | 103% | 72.3% | 54.6% | 53.7% | 31.9% | 86.5% | 69.2% | 39.8% | 57.6% | 16.9% | 15.6% | 0.644% (active) | 87.1% |
| CC(=O)c1ccc(NCC(=O)Nc2ccccn2)cc1 | 107% | 95.6% | 97.6% | 94.1% | 117% | 97.1% | 109% | 106% | 106% | 106% | 109% | 109% | 92.7% | 100% | 102% | 96.4% | 99.9% | 97% | 101% | 115% |
| CCOC(=O)c1c(/C=C/C(=O)O)nc2ccccc2c1/C=C/c1ccccc1 | 14.2% | 23.9% | 51.4% | 57.5% | 11.3% | 40.7% | 73.6% | 19.8% | 49.6% | 63% | 23.9% | 49.9% | 15% | 61.1% | 51.2% | 53.5% | 53.7% | 45.5% | 28.1% | 45.8% |
| Cc1cc(NCCCCNc2ccnc3cc(Cl)ccc23)nc(Nc2ccc(C(=O)N3CCCC3)cc2)n1 | 48.3% | -24.6% (active) | -70.4% (active) | -22.2% (active) | 32.4% | 15.7% | 3.67% (active) | -68.6% (active) | -70.6% (active) | -73.9% (active) | 7.18% (active) | -2.28% (active) | -9.47% (active) | 30.5% | -7.46% (active) | 35.6% | -100% (active) | -33.6% (active) | -90.9% (active) | -72.8% (active) |
| CCOC(=O)/C=C/c1cc2cc(-c3csc4ccccc34)ccc2[nH]1 | 89.5% | 25.4% | 76.9% | 56.9% | 83.4% | 74.8% | 64.6% | 77.6% | 69.5% | 68.1% | 56.8% | 21.9% | 97.5% | 101% | 78.2% | 62% | 87.6% | 67.5% | 64.7% | 104% |
| Cc1nc2c(c(N3CCCc4ccccc43)n1)CCC2 | -8.95% (active) | 4.8% (active) | 54.2% | 18.1% | 33% | 16.9% | 9.59% (active) | 1.1% (active) | 26.3% | -17.6% (active) | 4.84% (active) | 3.44% (active) | 20.4% | 40% | 7.57% (active) | 12.8% | -49% (active) | 24.3% | 21.2% | 60.4% |
